# Out of some 290,000 compounds screened, about 27,000 (9.3%) were called active. Cut-off read from the data, not from the text of the source: active = inhibition mostly above about 28% (no sharp cut-off); inactive = mostly below about 43%. Many of the other results were omitted from the sample, so actives are more common in it than they were. Where a SMILES comes first, the peptide text is derived from it. Bridges are numbered along the chain shown (N, C = ends).
# Test: A qHTS for Small Molecule Inhibitors of Shiga Toxin; note: 0% is about no effect
# Details: Vero cells, Shiga toxin protein synthesis inhibition reporter; at 38.7 µM, stronger effect = higher value
row,SMILES,inhibition
1,O=C(c1ccncc1)N1CCN(c2ccc3ccccc3n2)CC1,-6.23% (inactive)
2,COc1ccccc1/C=C/C(=O)NC1CC2CCC1C2 (stereo unspecified),12.2% (inactive)
3,COc1ccc(N2CCN(S(=O)(=O)CCNC(=O)C34CC5CC(CC(C5)C3)C4)CC2)cc1,-1.41% (inactive)
4,Cc1ccc(NS(=O)(=O)c2cc3c(cc2C)NC(=O)CO3)cc1,-3.52% (inactive)
5,Cc1ccc(C(=O)c2ccc(N3CCN(C)CC3)c([N+](=O)[O-])c2)cc1,76.3% (active)
6,CCOC(=O)C1(Cc2ccccc2C)CCCN(C(=O)CN2C(=O)CSC2=O)C1 (stereo unspecified),78.9% (active)
7,COc1ccc(/C=C2\CCc3ccccc3C2=O)c(OC)c1OC,77.4% (active)
8,O=C(N/N=C/c1ccco1)c1ccc(NC(=O)C2CC2)cc1,-2.21% (inactive)
9,CCC(C)NC(=O)c1c(N)n(/N=C/c2cccs2)c2nc3ccccc3nc12 (stereo unspecified),107% (active)
10,NC(=O)C1CCN(C(=O)CC2C(=O)NCCN2Cc2cccc(Oc3ccccc3)c2)CC1 (stereo unspecified),-10.2% (inactive)
11,O=S(=O)(Nc1ccc2nc(-c3ccco3)[nH]c2c1)c1ccccc1,70.6% (active)
12,CCN(CC)CCCNC(=O)CCn1nc(-c2ccc(Cl)cc2)ccc1=O,-2.08% (inactive)
13,O=C1/C(=C/c2ccc3c(c2)OCO3)Oc2cc(OCC(=O)N3CC(O)C[C@H]3C(=O)O)ccc21 (stereo partly specified),-3% (inactive)
14,CN(C)c1ccc(S(=O)(=O)NCC(=O)NCC2CCCCC2)cc1[N+](=O)[O-],3.92% (inactive)
15,CC(=O)Nc1ccc(S(=O)(=O)N2CCC(C(=O)NC3CC3)CC2)cc1,-3.15% (inactive)
16,CC1CCN(S(=O)(=O)c2ccc(NC(=O)C3CC(=O)N(c4ccccc4)C3)cc2)CC1 (stereo unspecified),-4.69% (inactive)
17,C(=N/N1CCN(c2ccccc2)CC1)/c1cccs1,94.4% (active)
18,CN1CCN(c2ccc([N+](=O)[O-])c(Sc3nc4ccccc4[nH]3)c2)CC1,-2.62% (inactive)
19,CCOC(=O)c1[nH]c2c(c1-c1ccccc1)C(=O)CC(c1ccc(Cl)cc1)C2 (stereo unspecified),-7.73% (inactive)

row,SMILES,inhibition
1,COc1ccc(-c2cn3cccnc3n2)cc1,50.1% (active)
2,COC(=O)c1ccc(C(=O)OC)c(NC(=S)N2CCCCC2)c1,12.8% (inactive)
3,Cc1cc(C(=O)N/N=C/c2ccc(N3CCOCC3)cc2)c(C)o1,46.9% (inactive)
4,C[C@H]1CCC(=O)N([C@H](CSc2ccccc2)Cc2ccccc2)CC1,6.56% (inactive)
5,CC(=O)N1CC(=O)N(CC(=O)Nc2ccc(Br)cc2)C1=S,-1.67% (inactive)
6,COc1cc(NC(=O)CCS(=O)(=O)c2ccc3c(c2)oc(=O)n3C)cc(OC)c1,15.8% (inactive)
7,C=CCNc1nc(Nc2ccc(Cl)cc2)nc(OC)n1,71.3% (active)
8,CCOc1ccccc1-c1nc(CN2CCC(C(=O)N3CCOCC3)CC2)c(C)o1,-7.77% (inactive)
9,C[C@@H](O)[C@@H]1NC(=O)[C@H](CCCCN)NC(=O)[C@H](Cc2c[nH]c3ccccc23)NC(=O)[C@H](Cc2ccccc2)NC(=O)[C@H](Cc2ccccc2)NC(=O)[C@H](CC(N)=O)NC(=O)[C@H](CCCCN)NC(=O)[C@@H](NC(=O)[C@@H]2CCCN2)CSSC[C@@H](C(=O)N[C@@H](CCCCN)C(=O)O)NC(=O)[C@H](CO)NC(=O)[C@H](CO)NC(=O)[C@H](Cc2ccccc2)NC1=O (H-PCKNFFWKTFSSCK-OH; disulfide 2-13),-9.69% (inactive)
10,COc1cc(NC(=O)Nc2ccc(C)cc2)cc([N+](=O)[O-])c1,-2.21% (active)
11,O=C(CSc1nc(C2CC2)nc2ccccc12)Nc1cccc(O)c1,-5.2% (inactive)
12,COc1ccc(Cn2c(=S)[nH]c3cc(C(=O)NCCCN4CCOCC4)ccc3c2=O)cc1,18.7% (inactive)
13,CCOC(=O)Cn1c(=O)sc2cccc(Cl)c21,-13.7% (inactive)
14,O=S(=O)(c1ccccc1)N1CN(Cc2ccc(F)cc2)c2nc3ccccc3nc21,45.9% (active)
15,O=C1/C(=C/c2ccc(F)cc2)SC(=S)N1CCCC(=O)N1CCCCC1CCO (stereo unspecified),-4.46% (inactive)
16,CCc1c(C)nc2cc(C)[nH]n2c1=O,0.52% (inactive)
17,COc1ccc(-c2ccc(OC)c(C3C4C=CCC(C)C4C(=O)N3Cc3ccccc3)c2)cc1C (stereo unspecified),31.9% (inactive)
18,COC(=O)c1ccc(OC(=O)c2nn(C)cc2Cl)c(OC)c1,8.13% (inactive)
19,COc1ccccc1C1/C(=C(/O)c2ccc(C)cc2)C(=O)C(=O)N1Cc1ccco1 (stereo unspecified),-8.56% (inactive)

row,SMILES,inhibition
1,Cc1nn(Cc2ccc(Cl)cc2)c(Cl)c1/C=N/NC(=O)CNc1ccccc1F,-6.45% (inactive)
2,COc1ccc(N(CCC#N)S(=O)(=O)c2ccc(Cl)cc2)cc1,42.6% (active)
3,COc1ccccc1C(=O)N(Cc1ccc(C)o1)C1CCS(=O)(=O)C1 (stereo unspecified),-7.17% (inactive)
4,CCC1C(=O)NCCN1C(=O)c1ccc2nc(Cc3ccc(OC)cc3)oc2c1 (stereo unspecified),3.17% (inactive)
5,CCOc1ccc(Nc2oc(Cc3ccccc3)nc2C#N)cc1,58.5% (active)
6,COc1ccc(Oc2cn[nH]c2-c2ccc(OC)cc2O)cc1,-5.45% (inactive)
7,COc1cccc(-c2nc(CS(=O)(=O)CC(=O)NCCc3ccc(OC)c(OC)c3)c(C)o2)c1,-8.6% (inactive)
8,CCCn1nnnc1NCc1ccc(OC)cc1,-12.1% (inactive)
9,CN(C)c1nnnn1-c1ccc(Cl)cc1,32.8% (inactive)
10,CCOC(=O)N1CCN(Cc2nc(N)nc(Nc3ccc(C)cc3)n2)CC1,16.1% (inactive)
11,CCNC(=S)N(CCN(CC)CC)Cc1cc2cc3c(cc2[nH]c1=O)OCO3,-7.63% (inactive)
12,O=S(=O)(O)c1nc2ccccc2n1Cc1ccc(Cl)cc1Cl,-6.41% (inactive)
13,Cc1cccc(NC(=O)Nc2nnc(-c3ccccc3)o2)c1,-5.35% (inactive)
14,CC(C)(COC(=O)Nc1ccccc1)COC(=O)Nc1ccccc1,35.2% (inactive)
15,Cc1cc(OCC(=O)N2CCN(c3ncccn3)CC2)ccc1Cl,-7.52% (inactive)
16,CCC1C/C(=C/c2cccs2)C(=O)/C(=C/c2cccs2)C1 (stereo unspecified),-3.18% (inactive)
17,Cc1ccc(CCNC(=O)c2ccc3nc4ccccc4c(=O)n3c2)cc1,5.74% (inactive)
18,C/C(=N\NC(=O)c1cccnc1)c1ccc(-c2ccccc2)cc1,20.1% (inactive)
